In PMC5540273 (PLoS ONE, 2017) one finds Kd data, which are given here for eight compounds.

Usually Kd stands for a measure of binding affinity in units of concentration.
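Also: kd values determined as follow-up on hits from a single-replicate KINOMEscan panel screen.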

`Fc1cc(Cl)ccc1Nc1ccnc2cc(-c3ccc(CN4CCCCC4)o3)ccc12` [GW560116]: in the test on SRC, binding was put at a Kd of 4.4 µM. As to `O=C1NC(=O)C(N2CCc3ccccc32)=C1c1ccccc1Cl` [SB-373598], the Kd in the test with SRMS and in the test on TAOK2 was above 10 µM throughout. With `Cc1ccc(C(=O)Nc2ccc(Nc3ccnc4cc(-c5ccccn5)ccc34)cc2O)cc1.Cl` [GW440146], in the test with SRMS, the Kd was 0.35 µM. `COc1cccc(-c2cc(-c3c[nH]nc3-c3ccccn3)ccn2)c1` [GW680338] returned a Kd in the test on SRPK1 above 10 µM. Regarding `CS(=O)(=O)c1ccc(-c2nc3n(c2-c2ccncc2)CCC3)cc1` [SKF-105942], the Kd in the test with STK16 is above 10 µM. With `COc1cc2ncn(-c3cc(OCC4CCCO4)c(C(N)=O)s3)c2cc1OC` (stereo not drawn) [GSK204607], in the test on STK35, binding was put at a Kd of 3.6 µM. Regarding `Cl.O=C(Nc1cccc(-c2nn3ncccc3c2-c2ccnc(Nc3cccnc3)n2)c1)c1c(F)cccc1F` [GSK312879], the Kd with STK36 is 0.098 µM. `Cc1ccccc1-n1cnc2c(N)ncnc21` [SKF-97510]: the equilibrium dissociation constant (Kd) in the test on SYK was above 10 µM.
